This note sets out measurements from PubChem BioAssay.

Activity calls are given as the source filed them.

One test addresses Albumin (Bos taurus) (UniProt P02769). Kind of test: compounds binding labelled BSA control protein – biochemical, small-molecule microarray, Alexa647 label, 635/667 nm fluorescence, artefact control for SMM control protein annotation, profiling panel (AID 1118).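 Note: score merges 667 nm emission intensity and signal-to-noise per printed compound spot.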 Conditions: BSA-A647 binding, fluorescence 635 nm, higher = more signal.
Test [1] is described as follows: probe aXIP binding to arrayed compounds – biochemical, NeuroSMM set, 635/667 nm fluorescence, primary screen (AID 1119).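 Note: probe is the protein aXip251-270 applied at 1 µg/mL to compound-printed slides; binding of probe to printed compounds measured as 667 nm fluorescence plus signal to noise.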 Conditions: small-molecule microarray, higher = more signal, called active from +8 up or from −8 down.
A short description of test [2]: probe aNOTCH3 binding on compound microarray – biochemical, small-molecule microarray, 635/667 nm fluorescence, primary screen (AID 1120).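 Note: probe is a biotin-tagged antibody raised against NOTCH3 rather than NOTCH3 protein; score merges spot fluorescence near 667 nm with spot signal to noise.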 Conditions: higher = more signal.
The nature of test [3]: probe aNOTCH2 binding on compound microarray – biochemical, small-molecule microarray, 635/667 nm fluorescence, primary screen (AID 1121).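 Note: score merges feature fluorescence read at 667 nm with its signal to noise.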 Conditions: higher = more signal.
The target of test [4] is Carbonic anhydrase 2 (Homo sapiens) (UniProt P00918). Description: compounds binding carbonic anhydrase 2 – biochemical, small-molecule microarray, Alexa647-labelled CAII, profiling panel (AID 1122). Conditions: CAII-A647 binding fluorescence, higher = more signal.
Test [5] in a line: COS7 lysate on small-molecule microarray, probe aHis, 635 nm (AID 1123).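 Note: z-score combines 667nm fluorescence intensity with signal-to-noise per printed compound spot.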 Conditions: COS7 cell lysate, fluorescence, higher = more signal.
Test [6] in a line: probe aLAP1 signal on lysate-treated microarray – cell lysate, small-molecule microarray, COS7 lysate, primary screen (AID 1124).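 Note: lysate comes from COS7 cells expressing LAP1 and is applied at 0.3 µg/mL; score merges spot fluorescence near 667 nm with signal-to-noise over triplicate slides.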 Conditions: probe aLAP1, fluorescence, higher = more signal.
A further test deals with Sam68 (KHDRBS1). Description: compounds binding KHDRBS1 protein – biochemical, small-molecule microarray, 635 nm fluorescence, primary screen (AID 1125).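 Note: score merges 667 nm channel intensity with signal to noise over triplicate slides.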 Conditions: higher = more signal.
Test [7] has as its system Chordin-like protein 2 (CHRDL2). Kind of test: compounds binding chordin-like 2 – biochemical, small-molecule microarray, 635 nm fluorescence, primary screen (AID 1126).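 Note: printed compound slides probed with Chrdl2 protein at 4 µg/mL for 1 h at 4 C; score merges 667 nm emission intensity with signal to noise over three replicate slides.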 Conditions: fluorescence 635 nm, higher = more signal.
Test [8] concerns the target Concanavalin-A (Canavalia ensiformis) (UniProt P02866). Description: compounds binding concanavalin A lectin – biochemical, small-molecule microarray, Alexa647 label, 635 nm, artefact control for SMM control protein annotation, primary screen (AID 1127).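 Note: z combines 667 nm emission intensity with signal-to-noise across three replicate slides.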 Conditions: ConA-A647 binding fluorescence, higher = more signal.
Test [9] in a line: compounds binding Alexa647 anti-His antibody – biochemical, small-molecule microarray, 635 nm fluorescence, artefact control for SMM control protein annotation, primary screen (AID 1128).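 Note: score merges feature fluorescence with signal-to-noise for each printed compound spot.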 Conditions: higher = more signal.
Test [10] relates to Human papillomavirus type 1a E7 protein (residues 1-88). Description: HPV1a E7 small-molecule binders, primary screen, biochemical, small-molecule microarray, residues 1-88, 635 nm (AID 1129). Conditions: small-molecule microarray binding, fluorescence 635 nm; higher = more signal.
Test [11] deals with Focal adhesion kinase 1 (Homo sapiens) (UniProt Q05397). Kind of test: PTK2 protein binding on printed compound slides – biochemical, small-molecule microarray, 635/667 nm fluorescence, BSA, DTT, primary screen (AID 1130).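 Note: composite of spot emission at 667 nm and signal to noise over triplicate slides.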 Conditions: 635 nm fluorescence, higher = more signal.
Sequence of Focal adhesion kinase 1 (Homo sapiens) (Q05397 whole entry, looked up): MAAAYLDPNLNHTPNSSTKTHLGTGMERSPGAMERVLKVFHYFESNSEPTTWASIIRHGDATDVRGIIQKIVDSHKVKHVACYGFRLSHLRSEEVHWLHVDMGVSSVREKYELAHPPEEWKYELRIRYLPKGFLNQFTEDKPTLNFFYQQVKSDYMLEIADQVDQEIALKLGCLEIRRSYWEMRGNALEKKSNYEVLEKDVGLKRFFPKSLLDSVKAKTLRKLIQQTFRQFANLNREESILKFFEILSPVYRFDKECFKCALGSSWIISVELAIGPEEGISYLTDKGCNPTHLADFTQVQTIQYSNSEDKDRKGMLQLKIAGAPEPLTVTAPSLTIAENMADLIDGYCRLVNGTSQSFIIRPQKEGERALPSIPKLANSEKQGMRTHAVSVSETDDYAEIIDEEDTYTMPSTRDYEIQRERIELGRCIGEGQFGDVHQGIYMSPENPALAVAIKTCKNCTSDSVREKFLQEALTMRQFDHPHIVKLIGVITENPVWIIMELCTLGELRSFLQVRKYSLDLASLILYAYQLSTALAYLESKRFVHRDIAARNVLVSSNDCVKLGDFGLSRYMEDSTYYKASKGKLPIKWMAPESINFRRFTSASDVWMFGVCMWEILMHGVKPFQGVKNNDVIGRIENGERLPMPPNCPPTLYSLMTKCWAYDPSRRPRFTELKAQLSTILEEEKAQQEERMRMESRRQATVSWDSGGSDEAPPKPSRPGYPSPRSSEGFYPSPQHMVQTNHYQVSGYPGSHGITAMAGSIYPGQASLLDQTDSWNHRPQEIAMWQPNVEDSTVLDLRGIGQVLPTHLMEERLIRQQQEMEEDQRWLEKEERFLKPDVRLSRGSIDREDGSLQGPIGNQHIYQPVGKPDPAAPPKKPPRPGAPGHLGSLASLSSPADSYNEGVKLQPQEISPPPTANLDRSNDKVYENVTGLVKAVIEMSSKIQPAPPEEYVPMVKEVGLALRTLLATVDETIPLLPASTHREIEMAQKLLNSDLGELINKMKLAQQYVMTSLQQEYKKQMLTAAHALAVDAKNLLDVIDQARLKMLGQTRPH
Test [12] relates to Fibrinogen (Alexa647-labelled). Description: Alexa647-fibrinogen binding to printed small molecules – biochemical, small-molecule microarray, 635/667 nm fluorescence, artefact control for SMM control-protein annotation, profiling panel (AID 1131).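 Note: z-score merges 667 nm fluorescence with per-spot signal-to-noise over triplicate slides.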 Conditions: fibrinogen-A647 binding fluorescence, higher = more signal.
The target in test [13] is Follistatin (Homo sapiens) (UniProt P19883). Kind of test: FST protein binding to printed compounds – biochemical, small-molecule microarray, 635/667 nm fluorescence, primary screen (AID 1132). Conditions: 635 nm fluorescence, higher = more signal.
Sequence of Follistatin (Homo sapiens) (P19883 whole entry, looked up): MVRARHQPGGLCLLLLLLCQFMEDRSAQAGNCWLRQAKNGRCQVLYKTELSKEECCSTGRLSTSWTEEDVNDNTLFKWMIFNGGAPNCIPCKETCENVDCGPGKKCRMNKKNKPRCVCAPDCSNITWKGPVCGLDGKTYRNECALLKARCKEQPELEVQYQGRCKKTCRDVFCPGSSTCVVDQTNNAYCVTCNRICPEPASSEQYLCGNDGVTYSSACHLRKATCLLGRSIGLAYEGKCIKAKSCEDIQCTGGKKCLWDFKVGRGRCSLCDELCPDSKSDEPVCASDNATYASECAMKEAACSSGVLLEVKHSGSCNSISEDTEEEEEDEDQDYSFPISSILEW
Test [14] deals with Fibroblast growth factor 2 (Homo sapiens) (UniProt P09038). Kind of test: basic fibroblast growth factor binding to printed compounds – biochemical, small-molecule microarray, 635/667 nm fluorescence, primary screen (AID 1133). Conditions: FGF2, fluorescence 635/667, higher = more signal.
Sequence of Fibroblast growth factor 2 (Homo sapiens) (P09038 whole entry, looked up): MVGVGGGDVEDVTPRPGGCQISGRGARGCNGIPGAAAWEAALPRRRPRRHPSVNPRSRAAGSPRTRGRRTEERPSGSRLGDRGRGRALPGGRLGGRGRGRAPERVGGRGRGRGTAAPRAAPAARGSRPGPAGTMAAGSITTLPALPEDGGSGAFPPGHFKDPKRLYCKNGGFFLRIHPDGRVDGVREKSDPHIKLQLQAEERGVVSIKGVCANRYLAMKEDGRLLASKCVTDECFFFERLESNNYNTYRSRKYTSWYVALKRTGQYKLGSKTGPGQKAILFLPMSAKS
A short description of test [15]: JC-1 mitochondrial potential readout, lung cancer cells – cell-based, A549, JC-1 fluorescence, basal, 24 h, 100 nL, profiling panel (AID 1138).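 Note: A549 lung adenocarcinoma cells under basal conditions with no added stimulus; test concentration not given here.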 Conditions: higher = more signal.
The subject of another test is Lefty1. Kind of test: Lefty1 protein binding to printed compounds – biochemical, small-molecule microarray, 635/667 nm fluorescence, primary screen (AID 1139). Conditions: fluorescence 635/667, higher = more signal.
Test [16] has as its system wheat germ agglutinin (Triticum aestivum), Alexa647-labelled. Kind of test: Alexa647-WGA lectin binding to printed small molecules – biochemical, small-molecule microarray, 635/667 nm fluorescence, artefact control for SMM control-protein annotation, profiling panel (AID 1140).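 Note: score merges 667 nm feature emission with signal to noise over triplicate slides.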 Conditions: WGA-A647 binding, 635 nm fluorescence, higher = more signal.
Test [17] has as its target Luciferin 4-monooxygenase (Photinus pyralis) (UniProt P08659). Kind of test: inhibition of purified Photinus pyralis luciferase – biochemical, luminescence, purified enzyme, 2006 set, primary screen (AID 1141).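 Note: cell-free assay with purified firefly luciferase at 100 ng per well in PBS; test concentration not given here.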 Conditions: purified firefly luciferase, SteadyGlo luminescence, 30 min; higher = more signal, called active from +8 up or from −8 down.

Sequence of Concanavalin-A (Canavalia ensiformis) (P02866 whole entry, looked up): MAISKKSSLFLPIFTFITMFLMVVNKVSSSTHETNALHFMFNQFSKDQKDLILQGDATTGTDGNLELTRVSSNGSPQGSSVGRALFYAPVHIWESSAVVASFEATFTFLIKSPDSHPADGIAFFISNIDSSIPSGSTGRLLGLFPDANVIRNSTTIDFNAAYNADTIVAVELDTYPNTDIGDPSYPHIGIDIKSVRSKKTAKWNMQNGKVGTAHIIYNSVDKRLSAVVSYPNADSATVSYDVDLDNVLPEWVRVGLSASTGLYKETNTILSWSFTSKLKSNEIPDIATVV
Sequence of Luciferin 4-monooxygenase (Photinus pyralis) (P08659 whole entry, looked up): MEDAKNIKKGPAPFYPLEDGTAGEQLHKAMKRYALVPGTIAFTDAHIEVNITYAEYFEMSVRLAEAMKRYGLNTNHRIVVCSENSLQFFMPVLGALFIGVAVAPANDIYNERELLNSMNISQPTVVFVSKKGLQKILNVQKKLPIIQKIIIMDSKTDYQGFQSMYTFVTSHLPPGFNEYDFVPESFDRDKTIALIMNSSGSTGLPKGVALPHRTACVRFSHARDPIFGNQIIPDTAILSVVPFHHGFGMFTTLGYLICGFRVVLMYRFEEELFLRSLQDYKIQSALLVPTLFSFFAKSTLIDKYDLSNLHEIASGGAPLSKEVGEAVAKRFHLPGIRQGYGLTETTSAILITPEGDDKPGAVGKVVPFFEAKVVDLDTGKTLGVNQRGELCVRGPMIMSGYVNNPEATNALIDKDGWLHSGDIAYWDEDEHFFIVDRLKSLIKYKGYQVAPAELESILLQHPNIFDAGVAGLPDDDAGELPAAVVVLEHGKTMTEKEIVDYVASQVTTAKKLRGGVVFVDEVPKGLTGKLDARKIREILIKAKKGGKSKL
Sequence of Albumin (Bos taurus) (P02769 whole entry, looked up): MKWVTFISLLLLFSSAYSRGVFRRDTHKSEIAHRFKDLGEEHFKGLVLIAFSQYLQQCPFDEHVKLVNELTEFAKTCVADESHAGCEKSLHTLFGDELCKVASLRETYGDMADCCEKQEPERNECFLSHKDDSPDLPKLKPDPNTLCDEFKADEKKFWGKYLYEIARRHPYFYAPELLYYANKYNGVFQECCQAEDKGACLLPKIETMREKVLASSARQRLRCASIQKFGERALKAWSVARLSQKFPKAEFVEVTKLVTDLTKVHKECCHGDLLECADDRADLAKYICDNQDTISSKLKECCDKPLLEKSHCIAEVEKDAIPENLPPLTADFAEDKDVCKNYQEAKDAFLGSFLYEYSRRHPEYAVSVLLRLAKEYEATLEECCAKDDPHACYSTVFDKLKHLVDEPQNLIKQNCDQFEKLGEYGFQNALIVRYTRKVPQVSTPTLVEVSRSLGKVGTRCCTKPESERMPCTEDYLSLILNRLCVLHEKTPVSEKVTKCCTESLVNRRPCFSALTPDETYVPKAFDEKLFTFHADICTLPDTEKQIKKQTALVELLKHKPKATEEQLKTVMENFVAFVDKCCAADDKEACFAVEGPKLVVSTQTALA

In the case of `C=CCOC(=O)[C@@H]1[C@H]2C(=O)O[C@H](c3ccccc3)[C@H](c3ccccc3)N2[C@H](c2ccc(OCCOC(=O)[C@H]3C[C@H]4C(=O)N[C@@H](CC(C)C)C(=O)N4[C@H]3c3cccc(OCCO)c3)cc2)[C@@]12C(=O)Nc1ccc(I)cc12`, the composite z-score is -0.413 with Albumin (Bos taurus); 0.19 in test [2]; -0.0424 in test [3]; 0.35 in test [4]; 1.48 in test [5]; 0.334 in test [6]. Besides, the composite z-score with Sam68 (KHDRBS1) amounted to 1.29; in test [7] it was 1.04; in test [8], 1.14; in test [9], 2.26; in [10] it was 1.19; in [11] it was 0.844. In addition, the composite z-score in test [12] was 0.587; in [13], 1.38; in test [14], 1.63; in the test on Lefty1, 1.5; in [16] it was 0.34. In test [1], the composite Z-score was -0.367 (inactive). Also, the z-score in test [15] is -0.736; in [17] it was -0.201 (inactive).

Regarding `COCCOC(=O)N1C(=O)[C@@]2(c3cc(C#Cc4ccc(OC)cc4)ccc31)[C@H](c1ccc(OCCO)cc1)N1[C@H](c3ccccc3)[C@H](c3ccccc3)OC(=O)[C@H]1[C@@H]2C(=O)N1CCc2cc(OC)c(OC)cc2C1`, the composite z-score was -0.536 with Albumin (Bos taurus); 0.0194 in test [2]; -0.0907 in test [3]; 0.228 in test [4]; 0.875 in [5]; 0.556 in [6]. The composite z-score in the test on Sam68 (KHDRBS1) was 1.17; in [7] it was 0.599; in test [8] it was 0.843; in test [9], 0.512; in test [10] it was 1.08; in test [11], 0.272. In addition, the composite z-score in test [12] is -0.122; in test [13], 1.25; in test [14] it was 1.24; in the test on Lefty1 it was 1.13; in [16], -0.12. For the same compound, the composite Z-score in test [1] was 0.343 (inactive). Besides, the values for the z-score in [15] and in test [17] were -1.35 and -0.584 (inactive), respectively.

As for `C=CCOC(=O)[C@H]1[C@@H]2C(=O)O[C@@H](c3ccccc3)[C@@H](c3ccccc3)N2[C@@H](c2ccc(OCCOC(=O)[C@H]3C[C@H]4C(=O)N[C@@H](CCCC[N+](C)(C)C)C(=O)N4[C@H]3c3ccc(O)cc3)cc2)[C@]12C(=O)Nc1ccccc12`, the composite z-score in the test with Albumin (Bos taurus) is -0.317; in test [2], 0.0306; in test [3], -0.14; in [4], 0.456; in test [5], 0.776; in [6] it was 0.411. The composite z-score in the test with Sam68 (KHDRBS1) is 0.028; in test [7], 0.518; in test [8], 0.843; in test [9], 0.94; in test [10], -0.0508; in [11], 0.193. Besides, the composite z-score in test [12] came out at 0.252; in test [13] it was 1.16; in [14], 0.703; in the test with Lefty1 it was 0.653; in test [16], 0.22. Besides, in [1], the composite Z-score is 0.0338 (inactive). Besides, the results for the z-score in test [15] and in [17] were 0.193 and -1.28 (inactive), respectively.

On to `C=C(C(=O)CC[C@@H](OC(C)=O)c1ccc(OCCO)cc1)C(C)C`, for which the composite z-score in the test with Albumin (Bos taurus) is 0.773; in test [2], -0.122; in [3], -0.0908; in test [4] it was 0.76; in [5], 1.57; in test [6], -0.773. The composite z-score with Sam68 (KHDRBS1) turned out to be 0.135; in [7] it was 0.0246; in test [8] it was 0.187; in test [9] it was 0.521; in test [10], 0.0161; in [11], 0.019. Moreover, the composite z-score in test [12] is 0.933; in test [13], 0.627; in test [14], 1.29; with Lefty1, -0.12; in test [16], 0.0487. For the same compound, the composite Z-score in [1] was 0.154 (inactive). Also, the z-score was -0.316 in test [15] and -1.08 (inactive) in [17].

On to `CC(C)(C)OC(=O)CC[C@@]1(C(N)=O)N=C(c2ccc(OCCCO)cc2)O[C@@H]1c1ccccc1N=[N+]=[N-]`, for which the composite z-score was 0.501 in the test with Albumin (Bos taurus); 0.191 in test [2]; -0.0241 in test [3]; 0.616 in test [4]; 2.08 in test [5]; -0.293 in test [6]. In addition, the composite z-score in the test with Sam68 (KHDRBS1) is 1.07; in test [7], -0.409; in test [8], 1.13; in [9] it was 1.12; in test [10] it was 0.886; in test [11], 1.1. Further, the composite z-score in test [12] was 1.06; in [13], 1.21; in [14], 1.12; in the test on Lefty1 it was 0.512; in test [16], 0.884. Besides, the composite Z-score in test [1] is 0.005 (inactive). The z-score in test [15] is -0.04; in test [17], -10.5 (active).
